# Rows were chosen to be rich in hits. Some 5.7% of all compounds tested hit in one or more screens of this group.
# Giardia killer – Giardia lamblia killing. activity change, % at 7.66 µM, hits read low. 0.15% of 340,000 active. Giardia lamblia trophozoite viability; in the data active = activity change below about -80%; inconclusive = between about -30% and that limit;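 note: parasites exposed to compound for two days anaerobically before the ATP read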
#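 Compounds were tested on trophozoites seeded at 100 cells/well and held 48 hrs at 37 deg C anaerobically. An ATP-based luminescent kit measured the remaining live cells.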
# Nrf2 inh – inhibitors of Nrf2 signaling; AID 504444; A549 ARE-Fluc reporter, luciferase luminescence, 18-24 h; 2.1% of 360,000 active; Potency, µM (top dose mostly 46 µM), for inactives: at the top dose activity change, negative = inhibition, hits mostly inhibitors; note: potency is the fitted concentration of half-maximal effect; nearly all actives have a fitted effect of over 60% in size
#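 Reporter: ARE-Fluc in A549. Exposure: 18-24 h, 37 °C, 5% CO2, 5% FBS OPTI-MEM. Readouts: fluorescent cytotoxicity (CellTiter-Fluor), then luminescent Nrf2 signal after BugLite.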
# KB-3-1 tox – KB-3-1 parental cell cytotoxicity; KB-3-1 viability, CellTiter-Glo ATP luminescence, 72 h; Potency, µM (doses to about 46.1 µM), hits mostly cytotoxic; 1.4% of 400,000 active; AID 1347075; note: potency is the fitted concentration of half-maximal effect; nearly all actives have a fitted effect of over 60% in size
#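 72 h, 37 °C compound treatment of KB-3-1 parental cells; CellTiter-Glo added, 10 min, luminescence read. Data corrected against DMSO-only plates and normalized before curve fitting.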
# KB-V1 MDR tox – kills drug-selected multidrug resistant KB-V1 cells; 3.4% of 400,000 active; KB-V1 MDR cells viability, CellTiter-Glo, 72 h; Potency, µM (titrated, usually from 46.1 µM), actives largely listed as cytotoxic; AID 1347076; note: potency is the fitted concentration of half-maximal effect; nearly all actives have a fitted effect of over 60% in size
#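 KB-V1 cells (P-gp-expressing MDR subline of KB-3-1) in phenol-red-free DMEM with 10% FBS were exposed to library compounds over a concentration series for 72 h at 37 degrees C. Viability read by CellTiter-Glo luminescence; concentration-effect curves fitted after normalization.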
# A549 viability – A549 cytotoxicity, counter-screen for Nrf2 inhibitors. 0.16% of 390,000 active. Potency, µM (titrated, usually from 46 µM), for the others: at the highest dose activity change, negative = cytotoxicity, most hits filed as inhibitors. A549 ARE-Fluc cells, CellTiter-Fluor viability, 18-24 h; note: potency is the fitted concentration of half-maximal effect
#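 A549 ARE_Fluc cells in 5% FBS OPTI-MEM were exposed to compounds in concentration-response for 18-24 h at 37 deg C. Viability was read by CellTiter-Fluor fluorescence (Ex 405/Em 525) after 30 min, before the luciferase read.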
# PI4K2A inh – inhibitors of human PI4K2A; 0.13% of 420,000 active; Q9BTU6; purified PI4K2A, ADP-Glo luminescence, 1 h; active compounds read low; AID 1346378; activity change, negative = inhibition, % at 76.9 µM; in the data active = activity change below about -50%; inconclusive = mostly about -30% to -49%;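 note: -100% = wells without enzyme as full effect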
# Target sequence (Q9BTU6 whole entry, looked up): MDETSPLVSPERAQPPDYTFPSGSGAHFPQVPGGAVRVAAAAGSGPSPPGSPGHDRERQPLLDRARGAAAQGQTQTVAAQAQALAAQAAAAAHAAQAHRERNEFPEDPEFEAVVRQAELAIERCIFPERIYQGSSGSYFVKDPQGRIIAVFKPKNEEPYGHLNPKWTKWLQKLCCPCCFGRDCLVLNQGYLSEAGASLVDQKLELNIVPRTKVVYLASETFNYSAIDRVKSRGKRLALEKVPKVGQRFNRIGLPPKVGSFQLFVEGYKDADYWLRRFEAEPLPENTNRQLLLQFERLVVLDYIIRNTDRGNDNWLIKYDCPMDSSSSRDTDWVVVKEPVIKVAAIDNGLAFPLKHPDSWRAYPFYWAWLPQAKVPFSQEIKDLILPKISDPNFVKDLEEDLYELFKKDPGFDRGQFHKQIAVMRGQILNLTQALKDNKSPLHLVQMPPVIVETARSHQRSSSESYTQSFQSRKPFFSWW
#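 In this quantitative HTS, ADP production by PI4K2A was quantified luminescently after 1 h at ambient temperature; 100 microM adenosine served as plate-quality control.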
# * hit, by the source's call; i = inactive; u = inconclusive; x = not tested or not shown; ! = not active in a repeat. Unless noted, calls come from the whole dose curve; as a rule, active = well fitted curve in the direction sought with a large enough effect; inconclusive = small, poorly fitted or top-dose-only effect, or another doubt; inactive = no such curve, though single readings can be large; an effect the other way counts as inactive or inconclusive. Unless noted, % is set by controls: 0 for no effect and ±100 for the full control effect.
SMILES,Giardia killer,Nrf2 inh,KB-3-1 tox,KB-V1 MDR tox,A549 viability,PI4K2A inh
CCCNC(=O)N1[C@H]2CC[C@@H]1C(C(=O)OC)=C(c1c(C)noc1C)C2,11,2%,i,i,-3%,-2
Cc1cccc(Cc2cnc(NC(=O)c3ccc4c(c3)CC(c3ccccc3)OC4=O)s2)c1 (stereo not given),x,u,i,i,-1%,3
CCCc1cc(N2CCN(c3cccc(C)c3C)CC2)n2cnnc2n1,x,u,i,u,-1%,1
COC(=O)C1=C(c2c(C)noc2C)C[C@@H]2CC[C@H]1N2C(=O)NCCO,-7,-8%,i,i,-3%,-53*
O=c1[nH]c2ccccc2n1C1CCN(CCCC(c2ccc(F)cc2)c2ccc(F)cc2)CC1,-11,u,u,12µM*,u,3
Nc1ccc(N)cc1,x,x,x,x,x,-21
O=C1CC(c2ccccc2Br)c2c(c3ccccc3oc2=O)O1 (stereo not given),x,x,i,i,-4%,-4
CCCSP(=O)(OCC)SCCC,x,x,x,x,x,i
CC1(O)CCC2C3CCC4=CC(=O)CCC4=C3C=CC21C (stereo not given),2,u,u,9.2µM*,-3%,-3
COc1ccc(Nc2c(-c3cc(Br)ccc3O)nc3ncccn23)cc1OC,x,u,i,i,-18%,3
ClCCN(CCCl)c1ccc(/C=C/c2sc3ccccc3[n+]2CCCCI)cc1,x,x,u,i,x,x
CCC(=O)OC1(c2ccccc2)CCN(C)CC1,x,x,x,x,x,i
Cc1cc(/C=C2\C(=O)NC(=O)N(c3ccc(Cl)cc3)C2=O)c(C)n1-c1sc2c(c1C#N)CCCC2,13,2%,i,i,1%,-7
O=C(O)c1[nH]c(=O)[nH]c(=O)c1F,-17,u,7.3µM*,i,-10%,-3
CC(=NCc1ccco1)c1c(O)n(C2CCCCC2)c(=O)[nH]c1=O,-9,u,i,5.8µM*,-1%,-3
Cc1ccc(C2=NC(C)(C)N3C2C3c2ccc([N+](=O)[O-])cc2)cc1 (stereo not given),-8,1%,u,18µM*,12%,0
COC(=O)C1=C(c2ccc(F)cc2OCc2ccccc2)C[C@@H]2CC[C@H]1N2C(=O)NCc1ccc(C)cc1,5,15µM*,u,i,u,-3
CC(CNC(=O)c1ccc(CSc2nc3ccncc3n2Cc2ccc(F)cc2)cc1)c1ccccc1 (stereo not given),x,23µM*,u,i,-9%,-2
COc1ccc2c(C(=O)c3ccc(Cl)cc3)c(C)n(CC(=O)O)c2c1,x,x,x,x,x,-5
COc1ccc(Oc2cc(NC(=O)c3nn(C)cc3[N+](=O)[O-])cc([N+](=O)[O-])c2)cc1,-27,-20%,21µM*,u,-15%,-2
O=[N+]([O-])c1ccc(O)c([N+](=O)[O-])c1,u,u,i,u,u,-2
C[C@]12CCC(=O)C=C1CCC1C2CC[C@@]2(C)C1CC[C@]2(C)O (stereo not given in full),-4,u,i,u,-2%,2
CC(C)(C)c1ccc(OCC(=O)Nc2ccc(Cl)cc2C(=O)c2ccccc2)cc1,x,-20%,i,i,-3%,-3
CCCCCCCCCC(=O)O[C@H]1CC[C@H]2[C@@H]3CCC4=CC(=O)CC[C@@H]4[C@H]3CC[C@]12C,x,x,x,x,x,-2
O=C(c1cc(-c2cccc(Cl)c2)on1)N1CCOCC1,-5,u,i,i,5%,0
CCCC(=O)N1c2ccc(Cl)cc2C(c2ccccc2)=NCC1C(=O)NC(C)(C)C (stereo not given),x,x,x,x,x,1
COc1ccc(NC(=O)CN2C(=O)CN=C(c3ccccc3)c3ccccc32)c(OC)c1,x,x,x,x,6%,3
CC(=O)N1CCc2cc(S(=O)(=O)N3CCN(c4ccc(C)cc4)C(C)C3)ccc21 (stereo not given),x,16µM*,i,i,-17%,-15

# Bioassay records from PubChem BioAssay.
